# PubChem BioAssay AID485346 (Sanford-Burnham Center for Chemical Genomics, 2010)
# The campaign covered roughly 330,000 compounds. About 10,000 (3%) were called active.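 The calls were made as follows: active = inhibition of at least 50% at 8 µM in the primary screen; inactive = the rest.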 This excerpt belongs to a sample that is enriched for actives.
# Molecular target: Protein Mdm4 (Homo sapiens) + E3 ubiquitin-protein ligase Mdm2 (Homo sapiens) (UniProt O15151+Q00987)
# Assay: disruptors of Mdm2/MdmX RING complex – cell-based, luminescence, split luciferase, SaOS-2, uHTS, primary screen (AID 485346)
# Settings: SaOS-2 split-luciferase Mdm2/MdmX complementation, at 8 µM, active compounds read high
# Chain of Protein Mdm4 (Homo sapiens) + E3 ubiquitin-protein ligase Mdm2 (Homo sapiens) (O15151 whole entry, looked up): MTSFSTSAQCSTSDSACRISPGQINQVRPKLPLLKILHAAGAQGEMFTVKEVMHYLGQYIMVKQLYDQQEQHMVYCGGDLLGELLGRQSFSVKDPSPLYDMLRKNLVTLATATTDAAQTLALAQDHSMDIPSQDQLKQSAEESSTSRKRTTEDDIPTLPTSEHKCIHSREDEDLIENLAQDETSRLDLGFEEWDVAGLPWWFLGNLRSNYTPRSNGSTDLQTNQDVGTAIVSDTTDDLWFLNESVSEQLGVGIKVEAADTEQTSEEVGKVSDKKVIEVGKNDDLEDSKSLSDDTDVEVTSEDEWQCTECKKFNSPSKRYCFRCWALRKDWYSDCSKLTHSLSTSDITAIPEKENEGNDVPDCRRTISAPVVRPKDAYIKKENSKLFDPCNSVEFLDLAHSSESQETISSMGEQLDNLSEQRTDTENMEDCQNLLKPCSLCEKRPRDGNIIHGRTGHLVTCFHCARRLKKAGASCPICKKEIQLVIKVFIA
# Chain of Protein Mdm4 (Homo sapiens) + E3 ubiquitin-protein ligase Mdm2 (Homo sapiens) (Q00987 whole entry, looked up): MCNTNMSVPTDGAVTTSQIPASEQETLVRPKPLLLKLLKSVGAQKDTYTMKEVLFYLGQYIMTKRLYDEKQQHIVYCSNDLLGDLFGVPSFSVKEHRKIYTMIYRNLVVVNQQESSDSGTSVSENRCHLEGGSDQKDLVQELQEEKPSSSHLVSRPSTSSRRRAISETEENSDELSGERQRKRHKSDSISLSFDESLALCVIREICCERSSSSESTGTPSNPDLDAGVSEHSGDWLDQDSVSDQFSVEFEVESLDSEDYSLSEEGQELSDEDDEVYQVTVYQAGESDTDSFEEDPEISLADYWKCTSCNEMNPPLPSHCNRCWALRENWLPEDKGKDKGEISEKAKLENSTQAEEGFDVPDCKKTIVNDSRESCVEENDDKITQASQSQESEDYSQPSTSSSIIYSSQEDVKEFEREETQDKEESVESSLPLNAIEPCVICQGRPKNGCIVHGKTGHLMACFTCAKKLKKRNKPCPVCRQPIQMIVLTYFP
row,Structure (SMILES),inhibition
1,CCOc1ccc(CN2CCC(n3nccc3NC(=O)C3CC3)CC2)cc1CO,20% (inactive)
2,O=c1ccc2cc(S(=O)(=O)NCCCc3ccccc3)ccc2[nH]1,23.1% (inactive)
3,O=C(OC1CCOC1=O)c1ccc(-c2nc3ccccc3s2)s1 (stereo unspecified),-9.1% (inactive)
4,CCN(CC)CCn1cnc2c1c(=O)[nH]c(=O)n2Cc1ccccc1,14.5% (inactive)
5,CCN(CC(=O)Nc1ccccc1C(=O)NC1CC1)Cc1cccs1,30.2% (inactive)
6,C/C(=N\Nc1nc(Nc2ccccc2)nc(N2CCOCC2)n1)c1cccs1,46.5% (inactive)
7,O=C(Nc1nc(-c2cccnc2)cs1)c1ccccc1F,-52.4% (inactive)
8,O=C(CCc1ccccc1)Nc1ccc(NC(=O)C2CCCCC2)nc1,11% (inactive)
9,Cc1ccc(NC(=O)CCCNC(=O)c2ccc(Cl)cc2)cc1S(=O)(=O)N1CCCCC1,14.3% (inactive)
10,CC(=O)c1ccccc1NC(=O)CC1(CC(=O)O)CCCCC1,10.9% (inactive)
11,O=c1[nH]c(NCCO)nnc1Cc1ccc(Cl)cc1,16.8% (inactive)
12,O=C(/C=C/c1ccc(OCc2c(F)cccc2Cl)cc1)N1CCOCC1,88.9% (active)
13,Cc1cccc(N2O[C@H]3C=CC2CCCC3)n1,15.6% (inactive)
14,Cc1ccc(-c2cn3cc(C)ccc3n2)cc1,89.4% (active)
15,COc1ccc(CNC(=O)c2ccc3oc(C(C)C)nc3c2)cc1,-34.8% (inactive)
16,Clc1ccc(-c2nc3ccccn3c2CN2CCSCC2)cc1,15.3% (inactive)
17,COc1cc2c(cc1NC(=O)CN1CCN(S(=O)(=O)c3ccc(F)cc3)CC1)oc1ccccc12,49.9% (inactive)
18,Cc1cc(C)c2nc(N(CCN(C)C)C(=O)/C=C/c3cccs3)sc2c1,47.5% (inactive)
19,Cn1nccc1C(=O)NC1CCCc2c1cnn2-c1ccc(F)cc1F (stereo unspecified),26.9% (inactive)
20,C/C=C/c1ccc(OCCCCN2CCC(C)CC2)c(OC)c1,-26% (inactive)
21,CC(=O)NC12CC3CC(C1)CC(C(=O)N1CCN(S(=O)(=O)c4cccs4)CC1)(C3)C2,14.8% (inactive)
22,CCOC(=O)c1ccc(NC(=O)c2nc[nH]c2C(=O)NCc2ccccc2)cc1,33.2% (inactive)

row,Structure (SMILES),inhibition
1,COc1ccc(-c2nn(C)c(=O)c3ccccc23)cc1NC(=O)COc1ccccc1,70.8% (active)
2,Nc1ccc2nn(-c3ccc(Cl)cc3)nc2c1,-91.9% (inactive)
3,O=C(CSc1nc2ccccc2c(=O)[nH]1)Nc1nc(-c2ccc(Br)cc2)cs1,75.5% (active)
4,CC(Oc1ccc(F)cc1)C(=O)Nc1cc(S(=O)(=O)N2CCOCC2)ccc1N1CCN(C)CC1 (stereo unspecified),13.7% (inactive)
5,CC1=C(C/C=C(\C)CCCC(C)CCCC(C)CCCC(C)C)C(=O)c2ccccc2C1=O (stereo unspecified),-7.28% (inactive)
6,O=C(CCCN1C(=O)/C(=C\c2ccco2)SC1=S)Nc1cccc2ccccc12,86.5% (active)
7,CCCCn1c(N)c(N(CCC(C)C)C(=O)COC(=O)c2ccc(CC)cc2)c(=O)[nH]c1=O,5.72% (inactive)
8,CC(C)(C)OC(=O)C[C@@H]1C/C=C\C[C@@H](CC(=O)N[C@@H](CO)Cc2ccccc2)C(=O)N2CCC[C@H]2COC1=O,9.85% (inactive)
9,Cc1nnc(SCCCCSc2nnc(C)c(=O)[nH]2)[nH]c1=O,-27.7% (inactive)
10,Cc1ccc(S(=O)(=O)c2nnn3c2nc(N2CCN(c4ccccn4)CC2)c2ccccc23)cc1,10.2% (inactive)
11,CC(C#N)OC(=O)c1cccnc1SCC(=O)Nc1ccc2c(c1)OCO2 (stereo unspecified),-12.8% (inactive)
12,CCOCCCNC(=O)C1(O)c2cc(Br)ccc2NC(=O)N1c1ccc(C)c(C)c1 (stereo unspecified),18.7% (inactive)
13,CCc1ccc(C(CNc2nc(C(F)(F)F)nc3ccccc23)N(C)C)cc1 (stereo unspecified),20.9% (inactive)
14,CCc1ccc(CNC(=O)C2CCN(c3nnc(C)c4c(C)n(-c5ccc(C)cc5)nc34)CC2)cc1,89% (active)
15,Cc1cccn2c(=O)c3cc(C(=O)NCCN4CCOCC4)c(=N)n(Cc4cccnc4)c3nc12,52.7% (active)
16,CCN1C(=O)/C(=C\N2CCOCC2)SC1=S,7.76% (inactive)
17,CC1=C(C)CC(C(=O)NNC(=O)c2ccccc2O)C(C(=O)O)C1 (stereo unspecified),60.5% (active)
18,Cc1[nH]n(-c2ccccc2)c(=O)c1/C=N/NC(=O)c1ccoc1C,37.2% (inactive)
19,CCCCN1C(=S)NC[C@@H]1C(C)CC (stereo partly specified),-2.44% (inactive)
20,COc1ccc(C(=O)C2CCCN(Cc3cccn3-c3ccccn3)C2)c(C)c1 (stereo unspecified),46.4% (inactive)
21,O=C(NCCc1ccccc1)Oc1ccc(Cl)cc1,11.2% (inactive)
22,CC(C)C[C@H](CO)Nc1nc(N(C)c2cccc(Cl)c2)c2ncn(C(C)C)c2n1,22.9% (inactive)

row,Structure (SMILES),inhibition
1,COCc1c(C(=O)N/N=C(\C)c2ccncc2)nnn1-c1nonc1N,-11.6% (inactive)
2,CC(C)n1cnc2c(Nc3cccc(Cl)c3)nc(N(CCO)CCCO)nc21,88.9% (active)
3,COc1ccccc1/C=N\Nc1cc(C)nc(-n2nc(C)cc2C)n1,57.4% (active)
4,Cc1ccc(C2CC(=O)NC(SCC(=O)OCc3ccccc3)=C2C#N)o1 (stereo unspecified),58.1% (active)
5,C#CCSc1nnc(-c2sc3ccccc3c2Cl)o1,-91.8% (inactive)
6,O=C(CNC(=O)c1ccccc1)Oc1ccc([N+](=O)[O-])cc1,-9.24% (inactive)
7,COc1cc(CC(=O)Nc2nc(-c3ccc(F)c(F)c3)cs2)cc(OC)c1OC,28.8% (inactive)
8,CN(C(=O)c1cc2c(=O)n3ccccc3nc2s1)C1CCCCC1,-88.5% (inactive)
9,CCOC(CNC(=O)C1CCN(S(=O)(=O)c2ccc3nc4c(c(C(=O)O)c3c2)CC(C)CC4)CC1)OCC (stereo unspecified),14.5% (inactive)
10,COC(=O)Cc1[nH]n(-c2nc3ccccc3s2)c(=O)c1C(C)=Nc1ccc(OC)cc1,77.3% (active)
11,O=C(NC(Nc1nc2ccc([N+](=O)[O-])cc2s1)(C(F)(F)F)C(F)(F)F)c1ccccc1,99.3% (active)
12,COc1ccccc1CNC(=O)CCCN1C(=O)NC2(CCCC2)C1=O,20.4% (inactive)
13,CC(C)(C)OC(=O)CNC(=O)c1[nH]cnc1C(=O)N[C@@H](Cc1ccccc1)C(=O)OCc1ccccc1,9.35% (inactive)
14,CCN(CC)c1ccc(/C=N/NC(=O)c2cnccn2)c(O)c1,72.8% (active)
15,CCCCNc1c(-c2ccc(OC)c(Sc3ccc(OC)cc3)c2)nc2ccc(Cl)cn12,41.1% (inactive)
16,CCOC(=O)C1CCN(C(=O)C2CCN(S(=O)(=O)CC)CC2)CC1,12.2% (inactive)
17,FC(F)(F)Oc1ccc(-c2cn3cccnc3n2)cc1,-41.1% (inactive)
18,CC1(C)C=Cc2c(ccc3c2OC[C@@H](c2ccc(O)cc2O)C3)O1,-97.4% (inactive)
19,COc1ccc(CC(NC(C)=O)C(=O)NC2CCN(C(=O)c3ccc(Cl)cc3)CC2)cc1 (stereo unspecified),7.62% (inactive)
20,Cc1ccc(CSc2nc3[nH]ncc3c(=O)[nH]2)cc1,-38.4% (inactive)
21,COc1ccc2nc(Nc3nc4ccc(NC(C)=O)cc4s3)sc2c1,79.7% (active)
22,CN(C(=O)CCN1C(=O)/C(=C/c2ccccc2F)SC1=S)C1CCS(=O)(=O)C1 (stereo unspecified),24.9% (inactive)

row,Structure (SMILES),inhibition
1,O=C(OCCN1CCOCC1)C1(c2ccccc2)CCCCC1,-8.86% (inactive)
2,Cc1ccc(C)c(N2CCN(C(=O)CCCCn3c(=O)[nH]c4ccccc4c3=O)CC2)c1,8.89% (inactive)
3,Cc1ccc(C)c(-n2nnnc2SCC(=O)c2c(N)n(C)c(=O)n(C)c2=O)c1,24.7% (inactive)
4,Cc1cc(N2CCCC2)ccc1NC(=O)COc1ccc(Cl)cc1,-1.43% (inactive)
5,COc1ccc(Cn2c(=S)[nH]c3cc(C(=O)N4CCCCC4)ccc3c2=O)cc1,14.8% (inactive)
6,Cc1nc(-c2ccccc2)cn2c1nc1ccccc12,14.8% (inactive)
7,CCOc1ccc2c(=O)c(-c3ccc4c(c3)OCCCO4)c(C)oc2c1,19.6% (inactive)
8,O=C(NC(=S)Nc1ccccc1C(=O)O)c1ccc(-c2ccc(Br)cc2)o1,44.1% (inactive)
9,COc1ccc(CCNC(=O)COC(=O)c2ncc(Cl)c(Cl)c2Cl)cc1OC,8.42% (inactive)
10,Cc1ccc(CNC(=O)Cn2cnc3c(NCc4ccccc4)ncnc32)o1,28.2% (inactive)
11,COc1ccc(Nc2nnc(C)c3ccccc23)cc1,5.02% (inactive)
12,CN(c1ccccc1)S(=O)(=O)c1cc(C(=O)N2CCN(c3ncccn3)CC2)ccc1Cl,77.3% (active)
13,OCCCNc1nc(-c2ccccc2)c2cc(Cl)ccc2n1,19.5% (inactive)
14,CC1O[C@H](OC2C(COC3OC(CO)C(O)[C@H](O)C3O)OC(OC3CC[C@]4(C)C(CC[C@@]5(C)[C@@H]4C=C[C@]46OC[C@@]7(CCC(C)(C)C[C@H]74)C(O)C[C@@]56C)C3(C)C)C(O)C2O)C(O)C(O)C1O (stereo partly specified),-4.59% (inactive)
15,O=C(NC1CCCC1)C1CCN(C(=O)Nc2cccc(Cl)c2)CC1,-30.9% (inactive)
16,NC(=O)Nc1ccc(C(=O)OCC(=O)NC2CCCc3ccccc32)cc1 (stereo unspecified),-3.47% (inactive)
17,Cc1cccc(N(C)C(=O)c2cc3c(=O)[nH]c4ccc(C)cc4c3s2)c1,60.9% (active)
18,CCCc1nc2oc3c(OCC)ncnc3c2c2c1COC(C)(C)C2,-1.2% (inactive)
19,CCCC[C@@H]1CN=C(N)N1CCc1cc(C(F)(F)F)cc(C(F)(F)F)c1,68.1% (active)
20,Cc1ccc(S(=O)(=O)NCC(=O)N(CC(=O)NC2CCCCC2)Cc2ccco2)cc1,-4.29% (inactive)
